Hit rate of the full screen: of about 48,000 compounds, about 13,000 (27%) showed an effect of 50% or more. This is one part of the list.
System: Wolbachia pipientis
Assay: Anti-Wolbachia Cell-Based Screen
Format: functional
Design: scale not given: in the data most compounds retested in dose-response had high values
Details: 5 µM

| SMILES | Percent Effect [%] |
| --- | --- |
| CNS(=O)(=O)c1ccc(CN2CCN3CCNC(=O)C3C2)cc1 (configuration not stated) | -0.7065 |
| NC(=O)C1CCN(CCc2ccc(NCc3cscn3)cc2)CC1 | 0.9786 |
| CCOCc1cncc2c1CCN(S(=O)(=O)c1ccccc1)C2 | -7.612 |
| CC(C)c1noc(C2CCCN2S(=O)(=O)Cc2ccc(F)cc2)n1 (configuration not stated) | -21.21 |
| Cc1cc(C(=O)N2CCc3ncnc(-c4cnn(C)c4)c3CC2)c(C)o1 | 88.25 |
| Cc1n[nH]c(CN2CCN(Cc3ccccc3)[C@@H]3CS(=O)(=O)C[C@@H]32)n1 | -3.3 |
| CCCc1cc(=O)[nH]c2nnc(SCC(=O)OCC)n12 | 11 |
| CCNC(=O)C(C)NC(=O)Nc1ccccc1SCC (configuration not stated) | -19.41 |
| COCCN1C[C@@H](C)[C@@]2(COCCN(C(=O)c3cccs3)C2)C1.O=C(O)C(F)(F)F | 3.824 |
| CC(C)CN1CC(O)CN(S(=O)(=O)c2ccccc2)CC1=O (configuration not stated) | 100.2 |
| Cc1noc(C(C)C)c1C(=O)NCc1ccc2c(c1)OCCO2 | 83.78 |
| CN1CCN(Cc2cn3c(n2)CN(Cc2ccncc2)CC3)CC1 | 100.2 |
| Cn1cc(CN2CCCC(c3nc(O)cc(-c4cccs4)n3)C2)cn1 (configuration not stated) | 121.4 |
| Cc1cc(C[C@@H]2CCC[C@H]2NCc2cccc(F)c2F)on1.O=C(O)CC(O)(CC(=O)O)C(=O)O | 111.2 |
| CC(NCCc1nccn1Cc1ccccc1)c1ccsc1 (configuration not stated) | 1.494 |
| O=C(c1cc(Cl)cc(Cl)c1)N1CCN(c2nccs2)CC1 | -10.96 |
| CC(C)(C)C(=O)N1CCC(n2cc(C3(O)CCCC3)nn2)CC1 | -19.86 |
| Cc1nccn1-c1ccc(CNS(=O)(=O)N2CCC(C)CC2)cn1 | 2.013 |
| CN(C)c1ccc(C(=O)N2Cc3cnc(C(C)(C)C)nc3C2)cc1 | 19.06 |
| CC(C)CN1CCN(Cc2nc3ccccc3[nH]2)[C@H]2CS(=O)(=O)C[C@H]21 | -2.653 |
| O=C(NCC1(N2CCOCC2)CCSC1)Nc1ccc(F)cc1 (configuration not stated) | -9.419 |
| O=C(c1ccoc1)N1CCn2cnc(COCC3CC3)c2C1 | -6.66 |
| Cc1cc(NC(=O)N(CCC#N)CCCN(C)C)ccc1F | -0.7911 |
| COc1ccc2cc(C3CN(C(=O)COC(C)C)CCO3)ccc2c1 (configuration not stated) | -0.3239 |
| Cc1cc(C(=O)NC2CCCCNC2=O)c(=O)[nH]c1C (configuration not stated) | -5.405 |

| SMILES | Percent Effect [%] |
| --- | --- |
| CCSCCC(=O)Nc1ncn(Cc2ccccc2)n1 | -26.44 |
| N#CCCCS(=O)(=O)NC(=O)c1cccc(Cl)c1F | -1.006 |
| Cc1nc(CCNC(=O)C2CC(=O)N(C(C)C)C2)sc1C (configuration not stated) | -29.36 |
| CC(Cn1ccnc1)NC(=O)N1CCCN(Cc2cccs2)CC1 (configuration not stated) | 98.79 |
| Cc1ccc(OCC2CCCN(C(=O)CN3CCOCC3)C2)cc1 (configuration not stated) | -2.27 |
| CN(C)C[C@H]1OC[C@@H]2CN(C(=O)NCc3cccnc3)CC[C@@H]21.O=C(O)C(F)(F)F.O=C(O)C(F)(F)F | -2.462 |
| COCC(=O)N1CCOC2(CCCN(c3cnccn3)C2)C1.O=C(O)C(F)(F)F (configuration not stated) | -12.12 |
| CN(C)C(=O)Cc1ccccc1NCc1noc(-c2ccccc2)n1 | 11.76 |
| CCc1nc(CCNc2ncccn2)sc1C | -26.63 |
| Cc1ccsc1S(=O)(=O)N1CCc2c(c(C(=O)O)nn2CC2CC2)C1 | -2.186 |
| O=C(N1CCCC1)N1CCn2c(Cn3cccn3)cnc2C1 | 0.9982 |
| Cc1cc(C)c(C(=O)NC(c2nnc3n2CCNCC3)C(C)C)c(C)c1 (configuration not stated) | -5.156 |
| O=C(O)C1CCN(C[C@H]2CC[C@@H](Cc3ccc4c(c3)OCO4)O2)CC1 | 4.381 |
| CCC(CC)C(CNC(=O)Nc1ccc(OC)cc1)N1CCOCC1 (configuration not stated) | 4.336 |
| Cc1ccc(C(=O)NCCCNS(C)(=O)=O)cc1C | 117.8 |
| O=C(COc1ccc2c(c1)CCC2)N1CCOCC1c1ncon1 (configuration not stated) | -4.669 |
| CS(=O)(=O)CCC(=O)N1C[C@@H]2CC[C@H](C1)N(Cc1ccccc1)C2=O | 8.046 |
| O=C(O)C(F)(F)F.O=C(c1ccncc1F)N1CCc2ncnc(C3CC3)c2CC1 | 13.05 |
| CCCN(CCc1cccc(F)c1)c1ccc2nnnn2n1 | 9.519 |
| Cc1ccc(CC(=O)NC2CCN(c3cccc(Cl)c3)C2)cn1 (configuration not stated) | -6.758 |
| CCOc1ccc(CCC(=O)N2CC[C@H]3C(=O)NCCO[C@H]3C2)cc1 | 8.218 |
| O=C(C1CC(=O)N(C2CC2)C1)N1CCN(CCn2cccc2)CC1 (configuration not stated) | -24.19 |
| CN1CCC2(CC1)CN(C(=O)c1onc3ccccc13)CCCN2C | 72.92 |
| O=C(c1ccccc1)N1CCCN(C(=O)c2ncncc2Cl)CC1 | 22.3 |
| CN(C)C(=O)N1C[C@@H]2CC[C@H](C1)N(Cc1ccc3nsnc3c1)C2 | -1.823 |

| SMILES | Percent Effect [%] |
| --- | --- |
| CC(c1nc(C(C)(C)C)no1)N1CCN(Cc2ccc(C#N)cc2)CC1 (configuration not stated) | 107.5 |
| O=C(NS(=O)(=O)c1ccc(C2CCCCC2)cc1)C1COCCO1 (configuration not stated) | -16.34 |
| CC(=O)N1CCC(NC2(Cc3cc(C(C)(C)O)on3)COC2)CC1 | 1.756 |
| CCNC(=O)C1(Cc2cc(-c3ccccc3)no2)CCCN(C(C)C)C1 (configuration not stated) | 86.79 |
| COc1c(C(=O)N2CCOCC2)cnc2c1c(C)nn2C | 129.8 |
| CC(C)N(C)Cc1cnc2n1CCN(C(=O)Cc1ccccn1)C2.O=C(O)C(F)(F)F.O=C(O)C(F)(F)F | 116.4 |
| COc1c(F)cc(NCC(=O)NC(C)(C#N)C2CC2)cc1F (configuration not stated) | -10.88 |
| O=C(c1ccccn1)N1CCC(Oc2cccnc2)CC1 | -15.11 |
| Cc1ccc(CN2CCOCS2(=O)=O)cc1F | 130.8 |
| O=C(c1cscn1)N1CCC2(COc3ncccc3S(=O)(=O)N2)C1 (configuration not stated) | 87.78 |
| CN(C)CCN1C[C@@H]2CN(S(=O)(=O)c3cccs3)C[C@@H]2C1=O.O=C(O)C(F)(F)F | -17.1 |
| Cc1ccc(CN2C(=O)CC[C@]23CC[C@@H](NC2CCOC2)CC3)cc1.O=C(O)C(F)(F)F (some centres not stated) | -29.75 |
| CCCNC(=O)c1cc(Br)cc(S(=O)(=O)N2CCOCC2)c1F | -12.55 |
| COCc1noc(CCNC(=O)c2cc(C)c(C)[nH]c2=O)n1 | 20.99 |
| O=C(c1cccc(-c2ncc[nH]2)c1)N1CC[C@H](CO)[C@@H](O)C1 | -2.343 |
| Cc1ccc(CN(C(=O)NCc2nnc3n2CCCCC3)C2CC2)o1 | 2.122 |
| CC1c2ncc(CNC(=O)C3CC3)n2CCN1Cc1ccncc1.O=C(O)C(F)(F)F.O=C(O)C(F)(F)F (configuration not stated) | 104.7 |
| Cn1cnc(S(=O)(=O)N2CCCn3cnc(CN4CCCC4)c3C2)c1 | 1.863 |
| CNC(=O)[C@H]1C[C@@H]2CN(Cc3ccc(C)cc3)C[C@H]1O2.O=C(O)C(F)(F)F | 103.7 |
| COc1cccc2c1OCC(C(=O)N1CCSCC1)C2 (configuration not stated) | -0.8492 |
| CC(C)Cc1cc(NC(=O)c2cc(Cl)c[nH]2)n(C)n1 | 97.83 |
| COc1ccc2[nH]c3c(c2c1)CN(c1cc(NCCO)nc(N)n1)CC3 | 97.63 |
| O=C(NC1CC1)N1CCCC2(CCNC2=O)C1 (configuration not stated) | -20.05 |
| COc1nn(C)cc1C(=O)N1CCC(C)CC1 | 127.9 |
| O=C(CCN1C(=O)CCC1=O)Nc1ccc(OCC(F)(F)F)nc1 | -54.38 |

| SMILES | Percent Effect [%] |
| --- | --- |
| COc1ccc(N2CCN(C[C@@H](C)CO)CC2=O)cc1 | -31.81 |
| Cc1nc(NCCSc2cnn[nH]2)c2cccnc2n1 | 2.11 |
| CCn1ccnc1CN1CCCN(C(=O)c2sccc2C#N)CC1 | 2.639 |
| Cc1ncccc1OC1(C(=O)NCCNc2ccccc2)CCNCC1 | -10.51 |
| Cn1cnnc1CN1CCC2(CCCN(C3CCCC3)C2=O)C1 (configuration not stated) | 103.4 |
| COc1cc(CNC(=O)Nc2nnc(C(C)C)s2)ccc1O | 0.367 |
| CNS(=O)(=O)CC1CCCN1c1ccccn1 (configuration not stated) | -17.04 |
| Cn1cc(C(=O)N2C[C@@H]3COC[C@]3(COCc3cccnc3)C2)cn1 | 5.656 |
| CN(Cc1ccco1)C1CCC12CCN(C(=O)c1ccncc1)CC2 (configuration not stated) | -36.28 |
| CNC(=O)c1cnc(/C=C/c2cc(OC)c(OC)c(OC)c2)s1 | 2.96 |
| Cc1nc(N(C)C2CCCCC2)ncc1C(C)NC(=O)c1cccnc1 (configuration not stated) | 7.363 |
| Cc1nc(COC(=O)c2cccnc2C)no1 | 111.5 |
| Cc1nnc(N2C[C@H]3OCC[C@H]3[C@H](C(=O)NCC3CC3)C2)s1.O=C(O)C(F)(F)F | -6.656 |
| CN1CCC(N(Cc2ccco2)S(=O)(=O)c2cc(Br)ccc2Br)CC1 | 17.1 |
| Cn1ncc(NCc2cc(F)cc(F)c2)c(Cl)c1=O | -8.673 |
| CC(=O)Nc1nc(C(=O)NC(C)c2ccc(C#N)cc2)cs1 (configuration not stated) | 80.7 |
| CC(=O)N1CCN(CC(=O)N2CCN(c3cccc(C)c3)CC2)CC1 | -12.32 |
| Cc1cc(C(C)NC(=O)CCN2C(=O)c3ccccc3C2=O)c(C)o1 (configuration not stated) | -2.425 |
| Cc1nc(CN2C(=O)CC[C@@H]3[C@H]2CCN3C2CCOC2)cs1.O=C(O)C(F)(F)F (some centres not stated) | 91.6 |
| CCS(=O)(=O)c1ccc(N2CCC(NC(=O)CCC(C)C)CC2)cc1 | 4.61 |
| Cc1nnc2n1CC(CNc1ncnc3ccccc13)CC2 (configuration not stated) | -0.4612 |
| CCOc1nnc(CN2CCCC(c3nc4ccccc4[nH]3)C2)s1 (configuration not stated) | -5.507 |

— ChEMBL document CHEMBL3988442, “University of Dundee, Small-Polar-MMV Screening Library” (2021)
